Among the data in the OligoGym collection are sensor-assay potency score (higher = more potent) values, retold here.
Also: reference of the scale not given here.

The target of one experiment is KRTAP4-7. The experiment is described as follows: pooled miR-30 sensor sort-seq; sequence = guide strand. The settings on record: shRNA.
Sequence TGGTCTGACAGCAGCTGGGGCG gave a sensor-assay potency score (higher = more potent) of -1.46.

The sequence CTGGACACACAACAGCTGGGGC gave a sensor-assay potency score (higher = more potent) of -1.77.

CAGGTGGTCTGACAGCAGCTGG gave a sensor-assay potency score (higher = more potent) of -2.02.

With TAGGGTGGCAGCAGGTCGTCTC, the sensor-assay potency score (higher = more potent) is -0.549.

As for AGCTGGACACACAACAGCTGGG, the sensor-assay potency score (higher = more potent) was -1.49.

Sequence TGGTCAGAGCACACGGAGCCAC yielded a sensor-assay potency score (higher = more potent) of -1.43.

Turning to TGGAGATGCAGCACCTAGGGTG, the sensor-assay potency score (higher = more potent) was -0.36.

Sequence CAGCTGGACACACAACAGCTGG yielded a sensor-assay potency score (higher = more potent) of -1.96.

The sequence TAGCAGGTGGTCCTGCAACAGG yielded a sensor-assay potency score (higher = more potent) of -1.7.

In turn, TGACAGAGGACTTGGCCGCAGC displayed a sensor-assay potency score (higher = more potent) of -1.09.

As to TCTGACAGCAGCTGGGGCGGCA, the sensor-assay potency score (higher = more potent) was -1.19.

TCAGTGACAAAACTGGTCCTGC yielded a sensor-assay potency score (higher = more potent) of 0.367.

On to CAGCAGGTCGTCTCACAGCAGC, for which the sensor-assay potency score (higher = more potent) is -2.76.

In the case of TTGCAGCAGCTGGACATACAGC, the sensor-assay potency score (higher = more potent) was -1.51.

Consider TATTGAATGACATCAACCCCAC, for which the sensor-assay potency score (higher = more potent) is -0.0813.

A further experiment has as its target KRTAP5-8. The experiment is described as above. The settings on record: shRNA.
ACAGGAGCCACAGTCCCCCTTG gave a sensor-assay potency score (higher = more potent) of -0.958.

With ATGGGCACACAGCAGCTAGAGC, the sensor-assay potency score (higher = more potent) was -1.84.

Take TGAGGAGCAACAGCAGGGCTTA: the sensor-assay potency score (higher = more potent) is -1.48.

CTGCAGGGCTTACAACAGCTGG gave a sensor-assay potency score (higher = more potent) of -2.04.

With AGCCTGAGGAGCAACAGCAGGG, the sensor-assay potency score (higher = more potent) is -1.24.
